Source: PubChem
Only a selection was taken, and hits are over-represented in it overall.
Shiga toxin inh – A qHTS for Small Molecule Inhibitors of Shiga Toxin. Vero cells, Shiga toxin protein synthesis inhibition reporter. AID 2315, 2010. hit rate 9.2% among 290,000. inhibition, % at 38.7 µM; in the data active = inhibition mostly above about 28%, no sharp cut-off; inactive = mostly below about 43%; note: 0% is about no effect
AmpC inh no detg – qHTS Inhibitors of AmpC Beta-Lactamase (assay without detergent). AmpC nitrocefin hydrolysis, absorbance 480 nm, 0.0001% Triton. Potency, µM (series often up to 57.1 µM), inactives show at the highest dose activity change, negative = inhibition, usual class: inhibitors. hit rate 0.52% among 330,000. P00811. AID 485341, 2010;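 note: potency is the fitted concentration of half-maximal effect; plate controls were no compound for no effect and no enzyme for full effect; nearly all actives have a fitted effect of over 20% in size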
Target sequence (P00811 whole entry, looked up): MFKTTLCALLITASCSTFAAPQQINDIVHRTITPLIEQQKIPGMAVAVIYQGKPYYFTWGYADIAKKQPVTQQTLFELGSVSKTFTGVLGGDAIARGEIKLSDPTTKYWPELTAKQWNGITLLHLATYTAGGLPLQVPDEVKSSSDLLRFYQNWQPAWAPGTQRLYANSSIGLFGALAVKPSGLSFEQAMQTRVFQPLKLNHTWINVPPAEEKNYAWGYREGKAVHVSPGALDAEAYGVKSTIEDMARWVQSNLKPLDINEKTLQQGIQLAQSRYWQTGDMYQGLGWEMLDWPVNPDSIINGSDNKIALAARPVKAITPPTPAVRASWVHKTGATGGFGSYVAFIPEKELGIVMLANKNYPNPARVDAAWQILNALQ
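AmpC (5.3 nM in the dispensed reagent) in 20 mM phosphate pH 7.0 with 0.01% (detergent screen) or 0.0001% Triton X-100 was preincubated with compounds for 15 min at room temperature. Nitrocefin was then added from an 800 uM solution, and hydrolysis was followed at 480 nm.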
SARS PLpro yeast – qHTS of Yeast-based Assay for SARS-CoV PLP | S. cerevisiae expressing SARS-CoV PLpro, growth rescue | Potency, µM (doses to about 32.9 µM), for the others: at the top dose activity, positive = growth rescue, hits mostly activators | hit rate 0.19% among 330,000 | AID 485353, 2010; calls by dose curve; note: potency is the fitted concentration of half-maximal effect; 0% is about no effect; nearly all actives have a fitted effect of over 55% in size
AmpC inh detg – qHTS Inhibitors of AmpC Beta-Lactamase (assay with detergent). AmpC hydrolysis of nitrocefin, absorbance 480 nm, 0.01% Triton. P00811. Potency, µM (top dose mostly 114 µM), without a hit: at the highest dose activity change, negative = inhibition, hits mostly inhibitors. hit rate 0.041% among 370,000;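 note: potency is the fitted concentration of half-maximal effect; 0% = no-compound wells and -100% = no-enzyme wells; nearly all actives have a fitted effect of over 25% in size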
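20 mM phosphate pH 7.0 + 0.01% (detergent screen) or 0.0001% Triton X-100; 5.3 nM AmpC reagent; cpd preinc 15 min RT; nitrocefin (800 uM stock) to start; A480 q20 s × 4 min; Activity was normalised to no-enzyme and no-compound control wells.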
AMA1 RON2 block – qHTS for Inhibitors of AMA1-RON; Towards Development of Antimalarial Drug Lead: Primary Screen; Plasmodium falciparum AMA1 (3D7) - RON2 peptide interaction; AlphaScreen AMA1-biotinylated RON2 peptide binding; Potency, µM (highest dose often 58.2 µM), without a hit: top-dose activity change, negative = inhibition, most hits filed as inhibitors; hit rate 0.2% among 360,000; AID 720542, 2013;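 note: potency is the fitted concentration of half-maximal effect; 0% = vehicle wells and -100% = peptide control; nearly all actives have a fitted effect of over 45% in size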
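AMA1 (3D7) with his tag at 25 nM final met compounds first, then biotinylated RON2 peptide at 25 nM; detection used donor plus acceptor beads, 10 µg/mL apiece, read by AlphaScreen after 30 min at room temperature.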
CHX counter – Cycloheximide Counterscreen for Small Molecule Inhibitors of Shiga Toxin; cell reporter, cycloheximide protein synthesis inhibition counterscreen; max response, %; hit rate 12% among 300,000; in the data active = max response mostly above about 13%, no sharp cut-off; inactive = mostly below about 14%; note: read at 38.3 µM for the half of the compounds with a filed dose; 0% is about no effect
* hit, by the source's call; [ ] = dose if it differs, or a comment. Unless noted, calls come from the whole dose curve; as a rule, active = well fitted curve in the direction sought with a large enough effect; inconclusive = small, poorly fitted or top-dose-only effect, or another doubt; inactive = no such curve, though single readings can be large; an effect the other way counts as inactive or inconclusive.

CCN(CC)S(=O)(=O)c1ccc2oc(C(=O)N3CCCCCC3)c(C)c2c1 was read as Shiga toxin inh -16.1, AmpC inh no detg 71.6%, SARS PLpro yeast -5.7%, AmpC inh detg 0.6%, AMA1 RON2 block -12.0% and CHX counter -1.7.
`Cc1ccc(-c2n[nH]c(=S)n2/N=C/C=C\c2ccccc2[N+](=O)[O-])cc1` gave Shiga toxin inh -3.4, AmpC inh no detg -40.5%, SARS PLpro yeast -9.6%, AmpC inh detg -1.0%, AMA1 RON2 block 19.6% and CHX counter -2.4.
CC1(C)CC(=O)C(N=Nc2ccc(OC(F)F)cc2)=C(O)C1 was read as Shiga toxin inh 78.7*, AmpC inh no detg -8.2%[11.4 µM], SARS PLpro yeast -2.3%, AmpC inh detg -13.4%, AMA1 RON2 block -2.8% and CHX counter 56.9*.
CN(C)S(=O)(=O)c1cccc(COC(=O)Cc2c(F)cccc2Cl)c1 was read as Shiga toxin inh 26.8, AmpC inh no detg 8.2%, SARS PLpro yeast -9.7%, AmpC inh detg 1.3%, AMA1 RON2 block -1.2% and CHX counter 13.7*.
`Cc1ccc(/C(N)=N/OC(=O)c2ccco2)cc1` gave Shiga toxin inh active, AmpC inh no detg -31.6%, SARS PLpro yeast -83.9%, AmpC inh detg -3.7%, AMA1 RON2 block 0.0% and CHX counter 21.8*.
For CCOc1ccc(C(=O)Nc2cc(=O)n(C)c(=O)n2C)cc1 the results were AMA1 RON2 block 1.4%.
COc1cc2c(cc1NC(=O)c1ccc3c(c1)OCO3)oc1ccccc12 was read as Shiga toxin inh 92.1*, AmpC inh no detg -29.3%, SARS PLpro yeast 1.2%, AmpC inh detg -5.6%, AMA1 RON2 block -2.5% and CHX counter 40.7*.
For O=C(NCc1cccnc1)Nc1cccc(C(F)(F)F)c1 the results were Shiga toxin inh 13.3, AmpC inh no detg -15.1%, SARS PLpro yeast 8.7%, AmpC inh detg inconclusive, AMA1 RON2 block 0.0% and CHX counter -2.6.
Screening Cc1nc(C)c(C(=O)Nc2cccc(C)c2C)s1 returned Shiga toxin inh 19.2, AmpC inh no detg -2.4%, SARS PLpro yeast -0.2%, AmpC inh detg -2.4%, AMA1 RON2 block inconclusive and CHX counter 10.6.
O=C(Nc1cccc(Cl)c1)C1COc2ccccc2O1 (centres undefined) was read as Shiga toxin inh 29.3, AmpC inh no detg -20.1%, SARS PLpro yeast -9.6%, AmpC inh detg 3.7%, AMA1 RON2 block 4.8% and CHX counter 16.4*.
`O=[N+]([O-])c1ccc(C=NNc2ccc(S(=O)(=O)O)cc2)cc1` gave AMA1 RON2 block -2.4%.
Screening CC(C(=O)Nc1cccc([N+](=O)[O-])c1)[n+]1ccccc1 (centres undefined) returned Shiga toxin inh 12.4, AmpC inh no detg -25.6%, SARS PLpro yeast -2.4%, AmpC inh detg -9.3%, AMA1 RON2 block -3.0% and CHX counter 0.3.
For Cc1cc(C)n(Cc2nc3ccccc3n2C)n1 the results were Shiga toxin inh 11.3, AmpC inh no detg -20.0%, SARS PLpro yeast 1.0%, AmpC inh detg -5.0%, AMA1 RON2 block 13.5% and CHX counter -1.6.
CC(C)CCN(C)C1CCN(S(=O)(=O)c2ccc(F)cc2)CC1 was read as Shiga toxin inh 12.8, AmpC inh no detg 10µM*, SARS PLpro yeast -2.5%, AmpC inh detg -11.9%, AMA1 RON2 block -1.2% and CHX counter 0.3.
For C/C(=N\NC(=O)c1cc(C)oc1C)c1ccc2c(c1)OCO2 the results were Shiga toxin inh 121.6*, AmpC inh no detg -21.8%, SARS PLpro yeast -4.9%, AmpC inh detg 0.1%, AMA1 RON2 block 3.6% and CHX counter 47.5*.
O=C(Nc1ccc(N2CCOCC2)c(Cl)c1)c1ccccc1F was read as Shiga toxin inh 109.1*, AmpC inh no detg -4.9%, SARS PLpro yeast -14.1%, AmpC inh detg 9.9%, AMA1 RON2 block 3.3% and CHX counter 35.2*.
`COc1cc(O)c2c(=O)c3c(O)ccc(O)c3oc2c1` gave AmpC inh no detg -34.1%, SARS PLpro yeast 2.4% and AMA1 RON2 block -4.5%.
For Cn1c(COc2ccc(Cl)cc2)nnc1SCC(=O)NC1CC1 the results were AmpC inh no detg 2.6%, SARS PLpro yeast -3.5%, AmpC inh detg 5.3% and AMA1 RON2 block -2.9%.
Screening CC(=O)N/C(=N/c1nc(C)cc(C)n1)Nc1ccc(C)cc1Cl returned Shiga toxin inh -4.6, AmpC inh no detg -0.4%, SARS PLpro yeast 3.6%, AmpC inh detg -9.9%, AMA1 RON2 block 24.6% and CHX counter 2.5.
`COc1ccc(-c2nn3c(=O)c(C)nnc3s2)cc1` gave Shiga toxin inh 54.3*, AmpC inh no detg -33.5%, SARS PLpro yeast -0.7%, AmpC inh detg -2.5%, AMA1 RON2 block -0.8% and CHX counter 28.4.
For CO/N=C/c1ccc(Oc2ccc(C)cc2)nc1 the results were Shiga toxin inh 44.9*, AmpC inh no detg -7.1%, SARS PLpro yeast 8.4%, AmpC inh detg -12.4%, AMA1 RON2 block 56.4% and CHX counter 26.8*.
`O=C(Nc1nc(-c2cc3ccccc3oc2=O)cs1)c1ccco1` gave Shiga toxin inh 19.5, AmpC inh no detg -41.6%, SARS PLpro yeast -2.8%, AmpC inh detg inconclusive, AMA1 RON2 block 11.1% and CHX counter 12.3.
Screening CCOC(=O)C1(Cc2ccccc2)CCN(Cc2ccc3cc(NC(C)=O)ccc3n2)CC1 returned Shiga toxin inh -8.1, AmpC inh no detg 84.8%, SARS PLpro yeast -0.2%, AmpC inh detg 0.1%, AMA1 RON2 block -11.3% and CHX counter -1.9.
For O=c1oc(-c2ccccc2NS(=O)(=O)c2ccc(F)cc2)nc2ccccc12 the results were Shiga toxin inh -6.3, AmpC inh no detg -35.0%, SARS PLpro yeast 1.1%, AmpC inh detg 2.5%, AMA1 RON2 block 3.6% and CHX counter -2.6.
O=C(NNC(=O)c1ccc(NC(=O)C2CC2)cc1)c1ccc(F)cc1 was read as Shiga toxin inh -5.3, AmpC inh no detg -16.3%, SARS PLpro yeast -7.6%, AmpC inh detg -7.3%, AMA1 RON2 block 4.4% and CHX counter 6.4.
For CCN(CC(=O)Nc1ccccc1C(F)(F)F)C(=O)c1ccc2c(=O)n3c(nc2c1)CCC3 the results were AmpC inh no detg 12.2%, SARS PLpro yeast 1.5%, AmpC inh detg -2.2% and AMA1 RON2 block 51.6%.
COc1nccnc1NS(=O)(=O)c1ccc(NC(=S)NC(=O)/C=C/c2ccccc2)cc1 was read as Shiga toxin inh -8.2, AmpC inh no detg -31.6%, SARS PLpro yeast 4.6%, AmpC inh detg -8.2%, AMA1 RON2 block 21.2% and CHX counter 8.6.
`Cc1ccc(OCCOc2cccc(Br)c2)c([N+](=O)[O-])n1` gave Shiga toxin inh 96.0*, AmpC inh no detg -5.8%, SARS PLpro yeast -21.0%, AmpC inh detg -0.9%, AMA1 RON2 block 2.0% and CHX counter 40.0*.
For COc1ccc(/C=C2\SC(=O)N(CCNC(=O)CCS(=O)(=O)c3ccc(C)cc3)C2=O)cc1 the results were Shiga toxin inh 110.4*, AmpC inh no detg 22.8%, SARS PLpro yeast -29.1%, AmpC inh detg -16.7%, AMA1 RON2 block -9.8% and CHX counter 70.3*.
